Test results from PubChem BioAssay AID1159580 (chemical genetic matrix, 2015).
Where “and” joins values, the source holds several entries; their conditions need not be identical. Identical values can stand only once. The campaign covered roughly 5,500 compounds. About 2,000 (36%) were called active. About 18% were inconclusive and are not listed. Cut-off read from the data, not from the text of the source: active = normalized growth mostly below about 0.91 (no sharp cut-off); inconclusive = no clear call, values can overlap the other calls; inactive = mostly above about 0.92. Some of the results follow.

Assay: chemical genetic growth profiling, strain panel (AID 1159580);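 note: tested at 20 µM; growth read once vehicle control cultures reached saturation at 30 °C; 1 = growth at the plate median or of vehicle wells; lower values mean less growth of the strain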
Settings: S. cerevisiae deletion strains, growth OD
[1] = locus YAR019C, strain CDC15, hits give low values
[2] = locus YBL105C, strain PKC1, hits give low values
[3] = locus YBR135W, strain CKS1, hits give low values
[4] = locus YBR136W, strain MEC1, hits give low values
[5] = locus YBR160W, strain CDC28, hits give low values
[6] = locus YDL017W, strain CDC7, hits give low values
[7] = locus YDL028C, strain MPS1, hits give low values
[8] = locus YDL101C, strain DUN1, hits give low values
[9] = locus YDL108W, strain KIN28, hits give low values
[10] = locus YDL132W, strain cdc53, hits give low values
[11] = locus YDL214C, strain PRR2, hits give low values
[12] = locus YDR052C, strain DBF4, hits give low values
[13] = locus YDR054C, strain cdc34, hits give low values
[14] = locus YDR226W, strain ADK1, hits give low values
[15] = locus YDR477W, strain SNF1, hits give low values
[16] = locus YER123W, strain YCK3, hits give low values
[17] = locus YER133W, strain GLC7, hits give low values
[18] = locus YFL009W, strain cdc4, hits give low values
[19] = locus YFL029C, strain CAK1, hits give low values
[20] = locus YFR003C, strain YPI1, hits give low values
[21] = locus YFR019W, strain FAB1, hits give low values
[22] = locus YFR028C, strain CDC14, hits give low values
[23] = locus YGR040W, strain KSS1, hits give low values
[24] = locus YGR052W, strain FMP48, hits give low values
[25] = locus YGR092W, strain DBF2, hits give low values
[26] = locus YHR030C, strain SLT2, hits give low values
[27] = locus YHR079C, strain IRE1, hits give low values
[28] = locus YHR082C, strain KSP1, hits give low values
[29] = locus YHR205W, strain SCH9, hits give low values
[30] = locus YIL147C, strain SLN1, hits give low values
[31] = locus YJL095W, strain BCK1, hits give low values
[32] = locus YJL128C, strain PBS2, hits give low values
[33] = locus YJL157C, strain FAR1, hits give low values
[34] = locus YJR016C, strain ILV3, hits give low values
[35] = locus YJR066W, strain TOR1 (second series), hits give low values
[36] = locus YJR066W, strain TOR1, hits give low values
[37] = locus YKL048C, strain ELM1, hits give low values
[38] = locus YKL067W, strain YNK1, hits give low values
[39] = locus YKL101W, strain HSL1, hits give low values
[40] = locus YKL193C, strain SDS22, hits give low values
[41] = locus YKL203C, strain TOR2, hits give low values
[42] = locus YLR113W, strain HOG1, hits give low values
[43] = locus YLR133W, strain CKI1, hits give low values
[44] = locus YLR403W, strain SFP1, hits give low values
[45] = locus YML070W, strain DAK1, hits give low values
[46] = locus YMR001C, strain CDC5, hits give low values
[47] = locus YMR205C, strain PFK2 (second series), hits give low values
[48] = locus YMR277W, strain FCP1, hits give low values
[49] = locus YNL006W, strain LST8, hits give low values
[50] = locus YNL020C, strain ARK1, hits give low values
[51] = locus YNL161W, strain CBK1, hits give low values
[52] = locus YNL183C, strain NPR1, hits give low values
[53] = locus YNL207W, strain RIO2, hits give low values
[54] = locus YNL222W, strain SSU72, hits give low values
[55] = locus YNL307C, strain MCK1 (second series), hits give low values
[56] = locus YOL078W, strain AVO1, hits give low values
[57] = locus YOL136C, strain PFK27, hits give low values
[58] = locus YOR061W, strain CKA2, hits give low values
[59] = locus YOR119C, strain RIO1, hits give low values
[60] = locus YOR231W, strain MKK1, hits give low values
[61] = locus YOR329C, strain SCD5, hits give low values
[62] = locus YPL031C, strain PHO85, hits give low values
[63] = locus YPL153C, strain RAD53, hits give low values
[64] = locus YPL204W, strain HRR25, hits give low values
[65] = locus YPL209C, strain IPL1, hits give low values
[66] = locus YPL256C, strain CLN2, hits give low values
[67] = locus YPR025C, strain CCL1, hits give low values
[68] = locus YPR106W, strain ISR1, hits give low values
[69] = locus YPR111W, strain DBF20, hits give low values
[70] = strain NNK1, hits give low values
[71] = strain TSCII, hits give low values

Measured: normalized growth

Fc1cccc(Cl)c1CSc1nncn1-c1ccc(OCc2ccccc2)cc1
inactive: locus YAL013W, strain DEP1, hits give low values 0.976 | [1] 0.991 | [2] 1.01 | [3] 1 | [4] 1 | [5] 1.01 | locus YBR229C, strain ROT2, hits give low values 0.991 | locus YCL061C, strain MRC1, hits give low values 0.968 | [6] 1.01 | [7] 1 | [8] 0.997 and 0.986 | [9] 1 | [10] 0.994 | [11] 0.97 | [12] 0.996 | [13] 1.01 | locus YDR150W, strain NUM1, hits give low values 0.909 | [14] 0.999 | [15] 0.983 | locus YEL061C, strain CIN8, hits give low values 0.956 | [16] 0.958 | [17] 0.974 | [18] 1.01 | [19] 1 | [20] 1.01 | [21] 0.955 | [22] 0.997 | [23] 0.979 | [24] 1.05 | locus YGR078C, strain PAC10, hits give low values 0.984 | [25] 0.988 | [26] 0.811 and 1.12 | [27] 1.03 | [28] 1.24 | locus YHR087W, strain rtc3, hits give low values 0.983 | [29] 0.955 | [30] 1 | [31] 1.04 | [32] 1.01 | [33] 0.969 | [34] 0.997 | locus YJR043C, strain POL32, hits give low values 0.98 | [35] 0.967 | [36] 1.23 | locus YJR075W, strain HOC1, hits give low values 0.988 | [37] 0.977 | [38] 0.999 | [39] 0.989 | locus YKL190W, strain CNB1, hits give low values 0.985 | [40] 0.996 | [41] 1.06 | locus YLR039C, strain RIC1, hits give low values 0.792 | locus YLR058C, strain SHM2 (second series), hits give low values 0.991 | locus YLR085C, strain ARP6, hits give low values 0.831 | [42] 1.01 | [43] 0.949 | locus YLR262C, strain YPT6, hits give low values 0.838 | [44] 0.965 | [45] 0.958 | locus YML094W, strain GIM5, hits give low values 0.948 | [46] 1 | [47] 0.965 | locus YMR219W, strain ESC1, hits give low values 0.985 | locus YMR263W, strain SAP30, hits give low values 0.963 | [48] 0.988 | [49] 0.994 | [50] 0.963 | locus YNL153C, strain GIM3, hits give low values 0.977 | [51] 0.973 | [52] 0.98 | [53] 1 | [54] 0.995 | locus YNL298W, strain CLA4 (second series), hits give low values 0.929 | [55] 0.963 | locus YNL322C, strain KRE1, hits give low values 0.988 | locus YNR030W, strain Alg12, hits give low values 0.964 | [56] 0.977 | [57] 0.952 | [58] 0.982 | [59] 1.04 | [60] 1.05 | [61] 1 | [62] 0.986 | locus YPL055C, strain LGE1, hits give low values 0.847 | [63] 0.992 | [64] 0.973 | [65] 0.994 | locus YPL241C, strain CIN2, hits give low values 0.949 | [66] 0.983 | [67] 1.01 | [68] 0.987 | [69] 0.986 | locus YPR135W, strain CTF4, hits give low values 0.832 | [70] 0.984 | [71] 0.986

Cn1c(CSCCOc2ccccc2)nnc1SCc1ccc(Cl)cc1Cl
active: [26] 0.829
inactive: [1] 0.985 | [2] 0.982 | [3] 0.98 | [4] 0.98 | [5] 0.98 | [6] 0.986 | [7] 0.992 | [8] 0.995 | [9] 0.986 | [10] 0.968 | [11] 0.984 | [12] 0.982 | [13] 0.985 | [14] 0.971 | [15] 1.02 | [16] 0.98 | [17] 1 | [18] 0.983 | [19] 0.99 | [20] 0.987 | [21] 0.946 | [22] 0.989 | [23] 1.01 | [24] 1.12 | [25] 0.984 | [27] 0.97 | [28] 1.02 | [29] 0.969 | [30] 0.985 | [31] 0.911 | [32] 0.905 | [33] 1.01 | [34] 0.982 | [35] 0.977 | [36] 0.995 | [37] 0.963 | [38] 0.994 | [39] 0.981 | [40] 0.998 | [41] 1.07 | [42] 1 | [43] 0.982 | [44] 1.01 | [45] 1 | [46] 0.988 | [47] 0.994 | [48] 0.989 | [49] 0.99 | [50] 0.974 | [51] 0.98 | [52] 0.996 | [53] 1 | [54] 0.984 | [55] 0.96 | [56] 0.994 | [57] 0.988 | [58] 1 | [59] 1.14 | [60] 0.992 | [61] 0.986 | [62] 1.03 | [63] 1.03 | [64] 1.04 | [65] 0.99 | [66] 0.979 | [67] 0.986 | [68] 0.982 | [69] 0.969 | [70] 0.983 | [71] 0.988
